# Inconclusive results are not listed. Entries that show only a call come without a potency. Activity calls are given as the source filed them. Calls follow the shape of the dose curve; as a rule, active = well fitted inhibition curve with a large enough effect; inconclusive = small, poorly fitted or top-dose-only effect; inactive = no such curve, though single readings can be large or run the other way.
# Test system: Zika virus NS2B-NS3 protease (unlinked complex)
# Assay: Primary screen GU Rhodamine qHTS for Zika virus inhibitors: Unlinked NS2B-NS3 protease assay (AID 1347159); also: nearly all actives have a fitted effect of over 60% in size
# Settings: Recombinant ZIKV NS2B-NS3 protease, Rhodamine110 substrate fluorescence; series mostly up to 107 µM
# Procedure, shortened: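 Noncovalent NS2B hydrophilic domain/NS3 protease complex (25 nM final) in 10 mM Tris-HCl pH 8.0, 0.01% Tween 20, preincubated 15 min with compounds (up to 114 microM), then 1.5 microM Rhodamine110 substrate. Fluorescence change over 15 min fitted to 4-parameter Hill.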
row,SMILES,Potency
1,CC(=O)O[C@H]1C[C@@](O)(C(C)C)[C@@H]2[C@@H](OC(=O)c3ccc(O)cc3)CC(C)=CC[C@@]12C,inactive
2,Cn1ncnc1[C@H]1c2n[nH]c(=O)c3cc(F)cc(c23)N[C@@H]1c1ccc(F)cc1,inactive
3,COc1ccccc1N1CCN(CC[C@@](C)(C(=O)C2CCCCC2)c2ccccc2)CC1,inactive
4,C=C1C(=O)O[C@H]2C3=C(C)CCC[C@]3(C)C(=O)C[C@@H]12,inactive
5,CCOc1cn(-c2ccc(F)cc2C)nc1C(=O)Nc1ccc(Oc2ccnc3cc(OC)c(OC)cc23)c(F)c1,inactive
6,CN1CCc2cc3c(cc2C(=O)Cc2cc4c(cc2C1)OCO4)OCO3,inactive
7,O=C(c1ccc(Cl)cc1)N1CCN(c2ccnc3cc(Cl)ccc23)CC1,inactive
8,Cc1cc(N2CCOCC2)ccc1Nc1nc(NC2CCCCC2)c2[nH]cnc2n1,inactive
9,C=C1C(=O)O[C@@H]2C[C@@]3(C)CCCC(=C)[C@]3(O)C[C@H]12,inactive
10,O=C(COc1ccc(C(=O)c2ccccc2)cc1)NC1CCN(Cc2ccccc2)CC1,inactive
11,CC(C)C[C@@H]1NC(=O)[C@@H](Cc2ccccc2)NC(=O)C(CCCCCC(=O)C2CO2)NC(=O)[C@@H]2CCCCN2C1=O (some centres undefined),inactive
12,N#Cc1cc(-c2ccnc(Nc3ccc(N4CCOCC4)cc3)n2)ccc1OC1CCOCC1,inactive
13,CN1CC2CN(c3ccc4oc5ccccc5c(=O)c4c3)CC2C1 (centres undefined),inactive
14,O=C(NC1CCC1)c1ccc(C#Cc2cccc(F)c2)nc1,inactive
15,Cc1cnc(-c2ccccc2C(C)C)nc1NCc1ccc(-n2ccnn2)cc1,inactive
16,CCc1cccc(CC)c1-n1c(C=C(C)C)c(C(=O)N2CCNCC2)cc(-c2nc(-c3ccc(C(F)(F)F)cc3)cs2)c1=O,inactive
17,Cc1c(C(=O)Nc2ccc(N3CCC(N4CCOCC4)CC3)c(C#N)c2)cnn1-c1ccc(Cl)cc1,inactive
18,N#Cc1ccc(COC[C@H]2O[C@@H](n3c(NCc4ccc(Cl)c(Cl)c4)nc4c(N)ncnc43)[C@H](O)[C@@H]2O)cc1,inactive
19,COc1cc(F)c(F)c(Nc2ccc(I)cc2F)c1NS(=O)(=O)C1(CC(O)CO)CC1 (centres undefined),inactive
20,O=S1(=O)CCN(Cc2cc(NCC3CCOCC3)c3[nH]c(-c4ccccc4)cc3c2)CC1,inactive
21,CC(=O)OC[C@]12[C@H](OC(C)=O)[C@H](OC(=O)c3ccccc3)[C@@H]3[C@@H](OC(C)=O)[C@]1(OC3(C)C)[C@H](C)C[C@H](OC(C)=O)[C@@H]2OC(=O)c1ccccc1,inactive
22,Cn1cc(-c2ccc(F)c(C(F)(F)F)c2)nc1C1CCN(c2ncnc3[nH]ncc23)CC1,inactive
23,CN(C)c1ccnc2sc3c(=O)n(N4CCCCCC4)cnc3c12,inactive
24,CC(=O)OC(C)(C)/C=C/C(=O)C(C)(O)C1C(O)CC2(C)C3CC=C(C(C)(C)C(=O)O)C(CC(=O)O)C3(C)C(=O)CC12C (centres undefined),inactive
25,CC(=O)C1=CCC2C3CC=C4CC(O)CC(O)C4(C)C3C(O)CC12C (centres undefined),inactive

# Test system: Zika virus NS2B-NS3 protease (linked construct)
# Assay: Primary screen NINDS Rhodamine qHTS for Zika virus inhibitors (AID 1347160); also: nearly all actives have a fitted effect of over 55% in size
# Settings: purified NS2B-NS3 protease, Rhodamine110 substrate fluorescence; series mostly up to 57.1 µM
# Procedure, shortened: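 Purified NS2B-NS3 protease with the NS2B hydrophilic domain joined by a flexible linker (25 nM) in 10 mM Tris-HCl pH 8.0, 0.01% Tween 20, preincubated 15 min at RT with compound; Rhodamine110 peptide substrate 1.5 µM; fluorescence change over 15 min; 4-parameter Hill fit.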
row,SMILES,Potency
1,Cc1ccc(F)cc1S(=O)(=O)N[C@@H]1CCN(Cc2ccc(OC(C)C)cc2)C1,inactive
2,CCCn1cc2c(nc(NC(=O)Nc3ccc(OC)cc3)n3nc(-c4ccco4)nc23)n1,inactive
3,C=C1CC(=O)C2OC2(C)CC2OC(=O)C(=C)C2C(O)C1OC(=O)/C(C)=C\C (centres undefined),inactive
4,O=C(CCl)Nc1cccc(NC2=NS(=O)(=O)c3ccccc32)c1,inactive
5,CC1(C)CCC2(C(=O)OC3OC(COC4OC(CO)C(O)C(O)C4O)C(O)C(O)C3O)CCC3(C)C(=CCC4C5(C)CCC(OC6OCC(O)C(O)C6O)C(C)(C)C5CCC43C)C2C1O (centres undefined),inactive
6,C=C(C)C(=O)O[C@H]1[C@H]2C(=C)C(=O)O[C@@H]2/C=C(\CO)CC/C=C(/C=O)[C@@H]1O,inactive
7,CNc1nc(Nc2ccc(C(=O)N3CCOCC3)cc2OC)nc2[nH]cc(Cl)c12,inactive
8,C=CC(=O)Nc1cccc(Nc2nc(Nc3ccc(NC4CN(CCF)C4)cc3OC)ncc2C(F)(F)F)c1,inactive
9,C=C1C(=O)OC2C=C(C)CC/C=C(\CO)CC(O)C12 (centres undefined),inactive
10,O=C(NCC(=O)N1CCCC1)Nc1ccc2cnccc2c1,inactive
11,Cc1nc(-c2cn3c(n2)-c2ccc(-c4cnn(C(C)(C)C(N)=O)c4)cc2OCC3)n(C(C)C)n1,inactive
12,Cc1cc(F)ccc1-c1nc(NCCN=C(N)NC#N)nc2c1ccc(=O)n2-c1c(F)cccc1F,inactive
13,COc1ccc(CCc2nc3c(C)c(-c4c(C)noc4C)c(C)cc3n2CCN2CCOCC2)cc1,inactive
14,CCN(CC)CCCCCCNc1cc(OC)cc2c(C)ccnc12,inactive
15,CC(=O)O[C@H]1C[C@@](O)(C(C)C)[C@@H]2[C@@H](OC(=O)c3ccc(O)cc3)CC(C)=CC[C@@]12C,inactive
16,Cn1ncnc1[C@H]1c2n[nH]c(=O)c3cc(F)cc(c23)N[C@@H]1c1ccc(F)cc1,inactive
17,COc1ccccc1N1CCN(CC[C@@](C)(C(=O)C2CCCCC2)c2ccccc2)CC1,inactive
18,C=C1C(=O)O[C@H]2C3=C(C)CCC[C@]3(C)C(=O)C[C@@H]12,inactive
19,CCOc1cn(-c2ccc(F)cc2C)nc1C(=O)Nc1ccc(Oc2ccnc3cc(OC)c(OC)cc23)c(F)c1,inactive
20,CN1CCc2cc3c(cc2C(=O)Cc2cc4c(cc2C1)OCO4)OCO3,inactive

row,SMILES,Potency
1,O=C(c1ccc(Cl)cc1)N1CCN(c2ccnc3cc(Cl)ccc23)CC1,inactive
2,Cc1cc(N2CCOCC2)ccc1Nc1nc(NC2CCCCC2)c2[nH]cnc2n1,inactive
3,C=C1C(=O)O[C@@H]2C[C@@]3(C)CCCC(=C)[C@]3(O)C[C@H]12,inactive
4,O=C(COc1ccc(C(=O)c2ccccc2)cc1)NC1CCN(Cc2ccccc2)CC1,inactive
5,CC(C)C[C@@H]1NC(=O)[C@@H](Cc2ccccc2)NC(=O)C(CCCCCC(=O)C2CO2)NC(=O)[C@@H]2CCCCN2C1=O (some centres undefined),inactive
6,N#Cc1cc(-c2ccnc(Nc3ccc(N4CCOCC4)cc3)n2)ccc1OC1CCOCC1,inactive
7,CN1CC2CN(c3ccc4oc5ccccc5c(=O)c4c3)CC2C1 (centres undefined),inactive
8,O=C(NC1CCC1)c1ccc(C#Cc2cccc(F)c2)nc1,inactive
9,Cc1cnc(-c2ccccc2C(C)C)nc1NCc1ccc(-n2ccnn2)cc1,inactive
10,CCc1cccc(CC)c1-n1c(C=C(C)C)c(C(=O)N2CCNCC2)cc(-c2nc(-c3ccc(C(F)(F)F)cc3)cs2)c1=O,inactive
11,Cc1c(C(=O)Nc2ccc(N3CCC(N4CCOCC4)CC3)c(C#N)c2)cnn1-c1ccc(Cl)cc1,inactive
12,N#Cc1ccc(COC[C@H]2O[C@@H](n3c(NCc4ccc(Cl)c(Cl)c4)nc4c(N)ncnc43)[C@H](O)[C@@H]2O)cc1,inactive
13,COc1cc(F)c(F)c(Nc2ccc(I)cc2F)c1NS(=O)(=O)C1(CC(O)CO)CC1 (centres undefined),inactive
14,O=S1(=O)CCN(Cc2cc(NCC3CCOCC3)c3[nH]c(-c4ccccc4)cc3c2)CC1,inactive
15,CC(=O)OC[C@]12[C@H](OC(C)=O)[C@H](OC(=O)c3ccccc3)[C@@H]3[C@@H](OC(C)=O)[C@]1(OC3(C)C)[C@H](C)C[C@H](OC(C)=O)[C@@H]2OC(=O)c1ccccc1,inactive
16,Cn1cc(-c2ccc(F)c(C(F)(F)F)c2)nc1C1CCN(c2ncnc3[nH]ncc23)CC1,inactive
17,CN(C)c1ccnc2sc3c(=O)n(N4CCCCCC4)cnc3c12,inactive
18,CC(=O)OC(C)(C)/C=C/C(=O)C(C)(O)C1C(O)CC2(C)C3CC=C(C(C)(C)C(=O)O)C(CC(=O)O)C3(C)C(=O)CC12C (centres undefined),inactive
19,CC(=O)C1=CCC2C3CC=C4CC(O)CC(O)C4(C)C3C(O)CC12C (centres undefined),inactive
